Experimental data reported in PubChem BioAssay (NCI).
About 83,000 compounds went through this panel and 20% of them were active in at least one assay; those are over-represented in the sample as a whole.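 48-hour exposure, single concentration, 96-well plates; percent growth endpoint where 0 means no net growth. Active: below 10.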 The source made the active and inactive calls.

The compounds below were run on HL-60(TB) leukemia (assay: NCI-60 one-dose screen, 48 h (100 = growth as untreated, 0 = no growth, -100 = all killed)). Settings: 10 µM unless noted.
In the case of O=C(/C=C/c1cn(-c2ccccc2)nc1-c1ccccc1)CCC(=O)NO, the growth was 98.3% (inactive).
For COc1ccc(-c2cc(-c3cccnc3)nc3sc4c(Cl)nnnc4c23)cc1OC, the growth was 85.4% (inactive).
S=c1[nH]c2cc(Cl)ccc2o1 was tested, and the growth was 86.5% (inactive).
In the case of Cc1ccc(C(=O)C(Br)C(Br)c2ccccc2)cc1 (stereo not given), the growth was 45.1% (inactive).
With CN1CC(c2ccccc2)C(C(=O)c2ccc(Br)cc2)C12C(=O)Nc1ccccc12 (stereo not given) the growth was 99.8% (inactive).
Cn1cc(-c2nonc2-c2c[nH]c3ccc(F)cc23)c2cccnc21 was tested, and the growth was 91.7% (inactive).
In the case of CN(C)c1ccc2cc(-c3nc4ccccc4s3)c(N)nc2c1, the growth was 0.561% (active).
In the case of COc1cc(-c2nc(-c3nc4ccccc4[nH]3)cc3c2[nH]c2ccccc23)cc(OC)c1OC, the growth was 44.2% (inactive).
With N#Cc1c(N)nc(NCCO)nc1-c1ccc(F)cc1 the growth was 93.6% (inactive).
For CC1CCCCN1S(=O)(=O)c1ccc(CN=C=S)cc1 (stereo not given), the growth was 75.9% (inactive).
With C1=Cc2ccccc2N(c2nnc(-c3ccccc3)o2)c2ccccc21 the growth was 86.8% (inactive).
c1ccc(-c2cc(-c3cc(-c4ccccc4)on3)no2)cc1 was tested, and the growth was 64% (inactive).
With O=S1(=O)CCN(Cc2ccccc2)CC1 the growth was 108% (inactive).
CCOC(=O)C1=C(CCl)N(C)C(=O)NC1c1ccc2c(c1)OCO2 (stereo not given) was tested, and the growth was 33.1% (inactive).
For COc1ccc(CCN2CCCN3C2=Nc2ccccc2S3(=O)=O)cc1, the growth was 3.21% (active).
c1cc(OCCN2CCCCC2)cc(-c2n[nH]c3ccc(-c4ncn[nH]4)cc23)c1 was tested, and the growth was 39% (inactive).
For COC(=O)c1c2c(c(C)[n+]([O-])c1C)C(=O)C(NCc1ccc(F)cc1)=CC2=O, the growth was -51.5% (active).
O=C(CCCN1CCOCC1)Nc1ccc(Cn2nnc3c2C(=O)c2nnn(Cc4ccc(NC(=O)CCCN5CCOCC5)cc4)c2C3=O)cc1 was tested, and the growth was -7.47% (active).
CN1C(=O)/C(=C/c2ccc(C(=O)Nc3ncc(Cc4ccc(F)cc4)s3)cc2)SC1=S was tested, and the growth was 37.6% (inactive).
Brc1ccc2c(c1)-c1ccccc1C1=NCCN12 was tested, and the growth was 18.2% (inactive).
For COc1ccc(C#Cc2ccc(=O)oc2-c2cc(OC)c(OC)c(OC)c2)cc1O, the growth was 23.5% (inactive).
COc1ccc(-c2cc(-c3c(C)oc4cc5occc5c(OC)c4c3=O)nc(N)c2C#N)cc1OC was tested, and the growth was 57.9% (inactive).
For CS(=O)(=O)Nc1cc(-c2ccc3ncc(C#N)c(Nc4ccc(F)c(Cl)c4)c3c2)cnc1Cl, the growth was 0.119% (active).
For O=C(CCn1cnc2c(cc(-c3ccccc3)n2-c2ccccc2)c1=O)Nc1ccc(F)cc1, the growth was 86.6% (inactive).
For CC(C)n1nc(C#Cc2cccc(NC(=O)c3cccc(C(F)(F)F)c3)c2)c2c(N)ncnc21, the growth was -18.9% (active).
For CCCCCCCCCCCCNC(=O)N[C@H](C(=O)N[C@H]1/C=C/OCCNC(=O)/C=C/[C@H](C(C)C)NC1=O)C(C)C, the growth was 93.8% (inactive).
In the case of Cc1ccc2nc(-[n+]3cc4ccccc4cc3C)ccc2c1, the growth was 0.144% (active).
In the case of COc1cccc(/C=C2\CCc3ccccc3C2=O)c1, the growth was 63.2% (inactive).
CCN(CC)CCOc1ccc(Cl)c(C)c1 was tested, and the growth was 113% (inactive).
For Fc1ccc(NCc2cn(-c3ccccc3)nc2-c2ccc(OCc3ccccc3)cc2)cc1Cl, the growth was 79.5% (inactive).
In the case of O=C(O)c1ccc(NC(=O)c2ccc(Nc3ccnc(C(F)(F)F)c3)cc2)cc1, the growth was 97.4% (inactive).
CN(C)c1ccc(-c2nc3ncc(Br)cc3o2)cc1 was tested, and the growth was 85.8% (inactive).
In the case of Nc1nc(N)c2c(ccc3c2ccn3Cc2cccc([N+](=O)[O-])c2)n1, the growth was 8.38% (active).
In the case of O=[N+]([O-])c1cccc(/C=N/NC(=S)NC23CC4CC(CC(C4)C2)C3)c1, the growth was 101% (inactive).
In the case of COc1ccc(C2Nc3nc(SC)nc(N)c3N=C3c4ccccc4CCC32)cc1 (stereo not given), the growth was 71.1% (inactive).
With ONc1nc(NO)c2[nH]cnc2n1 the growth was 15.1% (inactive).
In the case of CSc1nc2c(c(=O)n1C)C(c1ccccc1)C1=C(N2)/C(=C/c2ccccc2)CCC1 (stereo not given), the growth was 12.8% (inactive).
In the case of C=C(C)[C@@H]1CC[C@]2(C(=O)N[C@@H](Cc3ccccc3)C(=O)OC)CC[C@]3(C)[C@H](CC[C@@H]4[C@@]5(C)CCC(=O)C(C)(C)[C@@H]5CC[C@]43C)[C@@H]12, the growth was 56% (inactive).
For COc1c(C)cnc(CSc2nc(-c3ccc(C)cc3)cn2-c2ccc(Cl)cc2)c1C, the growth was 95.8% (inactive).
O=C(/C=C/c1cccc(O)c1)c1cccc(-n2cc(-c3ccc4ccccc4c3)[nH]c2=O)c1 was tested, and the growth was -21.5% (active).
